Assay results as given in PubChem BioAssay AID686971 (National Center for Advancing Translational Sciences (NCATS), 2013).
The campaign covered roughly 360,000 compounds. About 7,500 (2.1%) were called active. About 8% were inconclusive and are not listed. The sample as a whole holds a higher share of actives than the screen did. Values without a mark were called inactive. Calls come from the whole dose curve; as a rule, active = well fitted cell-killing curve with a large enough effect; inconclusive = small, poorly fitted or top-dose-only effect, or effect the other way, or another doubt; inactive = no such curve, though single readings can be large or run the other way.

Assay: qHTS for induction of synthetic lethality in tumor cells producing 2HG: qHTS for the HT-1080-IDH1KD cell line;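 for activity, negative = toxicity: 0% = DMSO wells and -100% = cell-free medium wells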
Conditions: HT-1080 IDH1 knockdown viability, ATP luminescence, 48 h; series mostly up to 46.1 µM; activity, negative = toxicity: at the top concentration
In short: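 % activity derives from luminescence (CellTiter-Glo), normalised to DMSO and no-cell wells. HT-1080-IDH1KD cells, 750/well, had 48 h compound exposure at 37 °C.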
Potency is the fitted concentration of half-maximal effect.

| SMILES | activity, negative = toxicity [%] | Potency |
| --- | --- | --- |
| COc1ccc(NC(=O)/C(C#N)=C\c2cc(OC)c(OCc3ccc(C(=O)O)cc3)cc2Br)cc1 | 10.1 |  |
| O=C(Cc1ccccc1)NCc1ccc(F)cc1 | -2.39 |  |
| CCCC(=O)N1CCC1(C)C(=O)NCc1ccc(C(C)C)cc1 (stereo not drawn) | 19.5 |  |
| O=C1c2cccc3c([N+](=O)[O-])ccc(c23)C(=O)N1CC1CCCO1 (stereo not drawn) |  | 18.4 µM (active) |
| Cc1cc(C(=O)N2CCCC2(C)C(=O)O)c(C)o1 (stereo not drawn) | 12.2 |  |
| Fc1cccc(Cc2c(-c3cccc(Cl)c3)nc3ccc(Br)cn23)c1 | -22.4 |  |
| CCOC(=O)C(C(=O)c1ccccc1)C(c1ccccc1)c1nccc2ccccc12 (stereo not drawn) | -3.68 |  |
| CN(C)C1CN(Cc2cn(Cc3ccccc3)nn2)S(=O)(=O)C1 (stereo not drawn) | 8.37 |  |
| O=C(/C=C/Sc1ncn[nH]1)c1ccc(Cl)cc1 |  | 5.8 µM (active) |
| COc1ccc2nc(/N=C(\N)NC(=O)Nc3ccccc3)nc(C)c2c1 | -26.8 |  |
| CN(C)C(=O)COC(=O)c1cccc(S(=O)(=O)N2CC3(C)CC2CC(C)(C)C3)c1 (stereo not drawn) | -3.59 |  |
| COC(=O)[C@H](CCSC)NC(=O)Nc1ccc(OC)cc1 | 15 |  |
| Cc1cccc(S(=O)(=O)N(C)C[C@@H]2OCc3cnnn3CCCC(=O)N([C@H](C)CO)C[C@@H]2C)c1 | 1.61 |  |
| Nc1nc2ncccn2c1-c1ccccc1 | 23.7 |  |
| Cc1ccc(C(=O)N[C@H](C(=O)N2CCN(c3ncccn3)CC2)C(C)C)cc1 | -5.92 |  |
| COc1ccc(C(=O)Nc2ccc(C3(C#N)CCCC3)cc2)cc1OC | -14.8 |  |
| O=C(CSc1nc2cccc(F)c2c(=O)n1-c1ccccc1)Nc1ccc2c(c1)CCC2 | 18.2 |  |
| O=C(OCC(=O)N1CCCCCC1)c1cccc(Cl)c1Cl | 16.8 |  |
| CCCCN1CC(C)(C)[C@H](CC(=O)Nc2ccc(Br)cc2)C1=O | 8.88 |  |
| O=C(NCc1ccco1)c1cccc(-c2ccc3nncn3c2)c1 | 0.613 |  |
| CC1(C)OC(=O)C2=C(CC(c3ccccc3)OC2CCc2ccccc2)O1 (stereo not drawn) | -22.6 |  |
| COc1ccc(CN2C[C@H]3CON(C)[C@H]3C[C@H]2c2ccc(-c3cccc(F)c3)cc2)cc1 | -23 |  |
| Cc1nc2c(OCc3ccc(Cl)cc3)cccn2c1N(C)Cc1cccs1 |  | 16.4 µM (active) |
| COc1cc(/C=N/NC(=O)Nc2ccccc2)ccc1OCCOc1ccccc1C |  | 7.08 µM (active) |
| COc1ccc2c(c1OC)C(=O)OC2Nc1nc(-c2ccccc2)cs1 (stereo not drawn) |  | 10.3 µM (active) |
| CN1OC[C@@H]2CN[C@H](c3ccc(-c4ccccc4)cc3)C[C@@H]21 | -1.25 |  |

| SMILES | activity, negative = toxicity [%] | Potency |
| --- | --- | --- |
| Fc1cnc(N2CCOCC2)nc1NCc1ccccc1 | 3.11 |  |
| C[C@H](O)[C@@H]1C(=O)N2CCc3c([nH]c4ccccc34)[C@@H]2C[C@@H]1N(C)C(=O)Nc1ccc(F)cc1 | -2.42 |  |
| CC(=O)Nc1c(-c2ccc(C)cc2)nc2ccc(Cl)cn12 | 10.7 |  |
| CCCCC(O)C1=C[N+](=O)CC=C1 (stereo not drawn) | 2.6 |  |
| CS(=O)(=O)c1cccc(-c2ccc3nncn3c2)c1 | 14.8 |  |
| CCN(CC)CCOCCOc1ccc(Cl)c2ccccc12 | -5.77 |  |
| N#Cc1cccc(NC(=O)COC(=O)c2ccccc2C(=O)c2ccc(Cl)c([N+](=O)[O-])c2)c1 |  | 5.17 µM (active) |
| C[C@@H]1CN([C@H](C)CO)C(=O)c2cc(-c3ccc(F)cc3)cnc2O[C@H]1CN(C)C(=O)c1ccc(F)cc1 | -3.85 |  |
| CCc1nc2ccc(C(=O)N3CCN(S(=O)(=O)CC)CC3)cn2c1N(C=O)CCC(C)C | 1.95 |  |
| Oc1ccc(/C=N/Nc2nc(-c3ccccc3F)nc3ccccc23)c(O)c1 |  | 11.6 µM (active) |
| Clc1ccc(-c2cc(-c3ccccn3)on2)c(Cl)c1 | -24.4 |  |
| COc1ccc(-c2cc(C(=O)N/N=C/c3cccnc3)c3ccccc3n2)c(OC)c1 | -17.1 |  |
| CCCOc1ccccc1C1CC(=O)Nc2cc3c(cc21)OCO3 (stereo not drawn) |  | 1.84 µM (active) |
| CCN(CCN(C)C)C(=O)c1ccc2nc(C)c(N(C)C(=O)CCc3ccccc3)n2c1 | -0.559 |  |
| O=[N+]([O-])c1ccc(N2CCOCC2)cc1 | -1 |  |
| C=CCc1ccc(OCCOc2cccc(/C=N/n3cnnc3)c2)c(OC)c1 | -2.02 |  |
| COc1ccc(Cn2c(=O)oc3ccccc32)cc1 | -0.0287 |  |
| Cc1cccc(NC(=O)c2nc(S(=O)(=O)Cc3ccccc3)ncc2Cl)c1 |  | 6.51 µM (active) |
| COc1ccc(Br)cc1/C=N/Nc1ccc(Cl)c(C(=O)O)c1 | -10.5 |  |
| CC(=O)Nc1cccc(-c2cc3nc(NCc4cccnc4)n(C)c(=O)c3s2)c1 | 1.49 |  |
| CCn1c(SCC(=O)N2CCCC2=O)nc2ccccc21 | 7.12 |  |
| O=C(C1CCCO1)N1CCN(C(=O)C23CC4CC(CC(C4)C2)C3)CC1 (stereo not drawn) | 14.9 |  |
| COC(=O)c1ccccc1NS(=O)(=O)c1ccc2[nH]c(=O)[nH]c2c1 | 6.48 |  |
| CC(C)CN1CCC1(C)C(=O)Nc1ccc(OC(F)F)cc1 (stereo not drawn) | 2.39 |  |
| COc1ccc(C2=NN(c3nc4ccccc4s3)C(=O)C2)cc1 | -24.9 |  |
| O=[N+]([O-])c1ccccc1/C=C/CN1CCC(O)CC1 | -1.05 |  |

| SMILES | activity, negative = toxicity [%] | Potency |
| --- | --- | --- |
| COc1ccc(-c2c(-c3ccc(OC)cc3O)nc(C)nc2C(F)(F)F)cc1 | -10.8 |  |
| COc1ccc(-c2cc(C(=O)NCCCN3CCOCC3)no2)cc1 | 3.26 |  |
| O=C(CN1C(=O)NC2(CCc3ccccc32)C1=O)NC1CCCCC1 (stereo not drawn) | 0.155 |  |
| COc1cc2nc(N3CCCN(C)CC3)nc(NC3CC3)c2cc1OC | -19 |  |
| CCc1noc(C)c1C(=O)OCC(=O)c1ccc(NC(=O)CC(C)C)cc1 | -12 |  |
| CC(=O)C[C@@H]1OC[C@H](C)N1S(=O)(=O)c1ccc(C)cc1 | -14.2 |  |
| CC(CN1CCOCC1)OC(=O)c1ccc(Cl)cc1Cl (stereo not drawn) | 1.51 |  |
| O=C(Nc1cc(Br)ccc1F)c1nc[nH]c1C(=O)NCc1ccccc1 | 0.69 |  |
| Cc1cc(NC(=O)/C=C/C(=O)N(c2ccccc2C)C(C(=O)NC2CCCC2)c2ccc(F)cc2)no1 (stereo not drawn) |  | 10 µM (active) |
| CSc1ccc(CNC(=O)C2(C)CCCN2C)cc1 (stereo not drawn) | -1.05 |  |
| Cc1ccc(-c2nn(-c3ccccc3)cc2C(=O)Nc2cccc(S(=O)(=O)N3CCOCC3)c2)cc1 | 9.95 |  |
| O=C1CC[C@@H](C(=O)N2CSC[C@@H]2C(=O)Nc2ccc(C(F)(F)F)cc2)N1 | -2.41 |  |
| CC(=O)N1CCN(Cc2cc(=O)oc3cc(C)ccc23)CC1 | -9.52 |  |
| CCNC(=O)c1ccc(OCC(=O)Nc2ccc(F)cc2)c(OC)c1 | 17.7 |  |
| CC1(C)N=C(N)NC(Nc2ccc(Cl)cc2)=N1 | 1.16 |  |
| O=C(CNC(=O)N1CC(=O)Nc2ccccc21)Nc1ccc(Br)cc1F | 0.202 |  |
| O=C(Nc1nnc(-c2ccco2)o1)c1ccc(S(=O)(=O)N2CCOCC2)cc1 | -19 |  |
| COc1ccc(C2=Nc3ccccc3NC(=O)C2N(C(=O)c2cc3ccccc3[nH]2)c2ccccc2)cc1 (stereo not drawn) | -17.6 |  |
| CNC[C@H]1OCc2cnnn2CCCC(=O)N([C@H](C)CO)C[C@@H]1C | 16.1 |  |
| C[C@@H]1CN([C@@H](C)CO)C(=O)c2cc(NS(C)(=O)=O)ccc2O[C@@H](C)CCCCO[C@H]1CN(C)C(=O)Nc1ccc2c(c1)OCO2 | -1.65 |  |
| COc1ccc(-n2cc(CNC3CCOCC3)c(-c3cccc(F)c3)n2)cc1 |  | 18.4 µM (active) |
| COC(=O)Cn1cc(/C=C/[N+](=O)[O-])c2ccccc21 |  | 23.1 µM (active) |
| COc1cc(C(O)c2nc(-c3cnn(C)c3)cs2)ccc1F (stereo not drawn) | -2.77 |  |
| CC1(C(=O)NS(=O)(=O)c2ccccc2)CCN1C(=O)C1CCCCC1 (stereo not drawn) | 25.8 |  |
| O=[N+]([O-])c1ccc(C(S(=O)(=O)Cc2ccccc2)S(=O)(=O)Cc2ccccc2)cc1 | 15.6 |  |
| CCCC(O)(CCC)C(=O)NN(C(=O)CCl)c1cccc(C)c1 |  | 5.17 µM (active) |

| SMILES | activity, negative = toxicity [%] | Potency |
| --- | --- | --- |
| COc1ccc([C@H]2N[C@]3(CCCN(Cc4ccco4)C3=O)[C@H]3C(=O)N(C)C(=O)[C@@H]23)cc1 | -1.26 |  |
| C[C@@H]1CN([C@@H](C)CO)C(=O)CCCn2nncc2CO[C@@H]1CN(C)S(=O)(=O)c1ccc(-c2ccccc2)cc1 | -1.95 |  |
| CCC1(C)Cc2c(sc3[nH]c(=S)n(Cc4ccccc4)c(=O)c23)CO1 (stereo not drawn) |  | 14.6 µM (active) |
| c1coc(CNc2ncnc3ccccc23)c1 |  | 20.6 µM (active) |
| CC(C)[C@H](NC(=O)c1ccccc1F)C(=O)Nc1cccc(S(=O)(=O)N2CCOCC2)c1 | 0.177 |  |
| Cc1cccc(CN2CCN(C3CN(Cc4ccccc4)S(=O)(=O)C3)CC2)c1 (stereo not drawn) | -7.16 |  |
| Cc1cccc(CNC(=O)c2sc(=O)n(Cc3ccccc3C)c2C)c1 | -6.96 |  |
| COc1ccc2c(c1)c(=Cc1ccc(N(C)C)cc1)c1cc(-c3ccccc3)[n+](C)n12 |  | 5.17 µM (active) |
| CC(C)Cn1cc(-c2cncc3nccn23)cn1 | 24.8 |  |
| CCCCCCN1CCN(C2CN(Cc3cn(Cc4ccc(F)cc4)nn3)S(=O)(=O)C2)CC1 (stereo not drawn) | -1.26 |  |
| CC(=O)c1nn(-c2ccccc2)c(=Nc2ccccc2)cc1C | 2.41 |  |
| CN1CCN(C2Cc3ccc(Cl)cc3Sc3ccc(F)cc32)CC1 (stereo not drawn) |  | 13 µM (active) |
| CCCc1cc(=O)[nH]c(SCC(=O)c2c(N)n(CC(C)C)c(=O)n(C)c2=O)n1 |  | 3.26 µM (active) |
| CC(C)CCC(=O)Nc1cc(S(=O)(=O)N2CCOCC2)ccc1N1CCCC1 | 0.313 |  |
| CCN(CC)C(=O)C1=C(C)N(Cc2ccc(F)cc2)C(=O)C(CC(=O)NC2CCCC2)C1 (stereo not drawn) | -4.13 |  |
| Cc1ccc(C)c(CN2CCC(CNC(=O)Nc3ccc(C)c(F)c3)CC2)c1 | -6.32 |  |
| CC1Cc2[nH][nH]c(=O)c2C(C2CCCC2)O1 (stereo not drawn) | 2.64 |  |
| Cc1ccc(CN2CCC(n3nccc3NC(=O)CCCc3ccccc3)CC2)o1 | -3.69 |  |
| CCOc1ccc(CCN2C(=O)c3cccnc3C2=O)cc1OCC | 26.8 |  |
| COC(=O)c1ccc(NCC(=O)c2ccccc2)cc1 | -4.43 |  |
| COc1ccc2c(c1)CCCO[C@]21O[C@H](CCO)C[C@H](O)[C@H]1O | 13 |  |
| Cc1oc2c(F)c(F)c(F)c(F)c2c1S(=O)(=O)Nc1cccc(C(F)(F)F)c1 |  | 18.4 µM (active) |
| OC[C@@H]1CN(Cc2cccs2)C[C@H](n2cnc3c(Nc4ccccc4)ncnc32)O1 | -11 |  |
| C[C@@H]1CN([C@H](C)CO)C(=O)CCCn2cc(nn2)CO[C@H]1CN(C)S(C)(=O)=O | -2.43 |  |
| CN(C)CCN1CCN(c2cc(-c3cccc(Cl)c3)nc3ccnn23)CC1 | -16.7 |  |
